In PubChem BioAssay AID2315 (National Center for Advancing Translational Sciences (NCATS), 2010):
About 27,000 (9.3%) of roughly 290,000 compounds were called active. This is one part of a sample in which actives are shown more often than they occur. Rule as the data show it: active = inhibition mostly above about 28% (no sharp cut-off); inactive = mostly below about 43%.

assay: A qHTS for Small Molecule Inhibitors of Shiga Toxin; conditions: Vero cells, Shiga toxin protein synthesis inhibition reporter; at 38.7 µM, stronger effect = higher value; also: 0% is about no effect

| Compound | inhibition |
| --- | --- |
| COc1cc(CC(=O)NCc2cccs2)cc(OC)c1OC | -11.7% (inactive) |
| COc1ccc2c(c1)C=CC1(O2)N(CCO)c2ccccc2C1(C)C (configuration not stated) | 40.8% (active) |
| CS(=O)(=O)Nc1cccc(-c2cn3ccccc3n2)c1 | 87% (inactive) |
| CC(C)(C)NC(=O)NCc1ccco1 | 12.4% (inactive) |
| Cc1cc(C)c(NC(=O)CN2CCCCCC2)c(C)c1 | 83.4% (active) |
| COc1ccc(NC(=O)Cn2ncn3c(cc4ccccc43)c2=O)c(OC)c1OC | -6.32% (inactive) |
| Cc1cccc(-n2cnc(C(=O)NNC(=S)Nc3ccccc3)c2)n1 | -10.7% (inactive) |
| COc1ccc(N(C(=O)CNC(=O)c2ccco2)C(C(=O)NCC2CCCO2)c2ccccc2)cc1Cl (configuration not stated) | 15.8% (inactive) |
| Cc1ccc(C(=O)c2ccc(N3CCN(C)CC3)c([N+](=O)[O-])c2)cc1 | 76.3% (active) |
| COc1ccc(CCNc2nc(C)cc(C)n2)cc1OC | 23.6% (inactive) |
| Cc1cccc(N2C(=O)N3[C@H](c4ccc(F)cc4)[C@@H]4C(=O)N(C5CCCCC5)C(=O)[C@@H]4[C@]3(Cc3ccccc3)C2=O)c1 | -2.98% (inactive) |
| COc1ccc(C(=O)N(C)CC(O)c2ccccc2)cc1OC1CCN(C(C)=O)CC1 (configuration not stated) | -21% (inactive) |
| Cn1nccc1C(=O)NC1CCCc2c1cnn2-c1ccccc1F (configuration not stated) | -4.18% (inactive) |
| NS(=O)(=O)c1ccc(NC(=O)COC(=O)c2cc3ccccc3oc2=O)cc1 | 16.5% (inactive) |
| Cc1ccc(NC(=O)c2oc3ccccc3c2C)c([N+](=O)[O-])c1 | 46.2% (active) |
| COc1ccc(C2=NN(c3ccccc3)C(c3cccs3)C2)cc1 (configuration not stated) | 3.11% (inactive) |
| Cc1ccccc1N1CCN(CCCN2C(=O)C3CCCCN3C2=O)CC1 (configuration not stated) | -5.61% (inactive) |
| CC1CCN(CC(=O)Nc2nccs2)CC1 | -4.28% (inactive) |
| COc1ccc(NC(=O)CSc2nc(C)cs2)cc1 | 66.4% (active) |
| O=[N+]([O-])C(=c1ccc2c(c1)N1C3=C(CCCC3)CC3CCCCC31N=2)[N+](=O)[O-] (configuration not stated) | 27.4% (inactive) |
| O=C(O)CC(c1ccccc1F)N1Cc2ccccc2C1=O (configuration not stated) | -12% (inactive) |
| O=C(Nc1ccnn1C1CCN(C/C=C/c2ccc(F)cc2)CC1)C1CCCC1 | 12% (inactive) |
| CC(C)(C)NC(=O)CN(Cc1cccs1)C(=O)CNS(=O)(=O)c1ccccc1 | 41.4% (inactive) |
| N#Cc1ccc(/C=C2\CCn3c2nc2cc(C(=O)O)ccc2c3=O)cc1 | -9.62% (inactive) |
| C=Cc1ccc(C(=O)N2CCCC(CCC(=O)N3CCN(c4ccccn4)CC3)C2)cc1 (configuration not stated) | 4.52% (inactive) |

| Compound | inhibition |
| --- | --- |
| COc1ccc(C(=O)NCCn2nc(C)cc2C)cc1OC1CCN(C(C)=O)CC1 | -11.5% (inactive) |
| COc1ccc(OCC(=O)NNC(=O)c2cccc(C)c2)cc1 | -7.72% (inactive) |
| Cc1ccc(-c2csc(N(Cc3ccco3)C(=O)c3cccs3)n2)cc1 | 18.8% (inactive) |
| O=S(=O)(NCCc1csc(-c2ccccc2)n1)c1cccnc1 | 129% (active) |
| C/C(=C\C(=O)c1cccnc1)Nc1ccc(C)c(C)c1 | 43.6% (inactive) |
| Cc1ccc(NC(=O)C2CCN(S(=O)(=O)c3ccc4c(c3)NC(=O)CO4)CC2)cc1C | -2.09% (inactive) |
| COc1cc(/C=C(\C#N)c2nc3ccccc3[nH]2)ccc1O | 55.7% (active) |
| Cc1cccc(-c2nc(CS(=O)CC(=O)NC(C)CCc3ccccc3)c(C)o2)c1 (configuration not stated) | -4.68% (inactive) |
| CCOc1ccccc1NC(=O)Cn1nnc(C(=O)NCc2cccs2)c1N | -4% (inactive) |
| CCC1CCCCN1C(=S)Nc1ccc(S(=O)(=O)Nc2ncccn2)cc1 (configuration not stated) | 8.74% (inactive) |
| Cc1cc(N2CCCC2)n2nc(C)c(-c3ccccc3)c2n1 | 24.9% (inactive) |
| O=C(CSc1nnc(-c2ccco2)n1CC1CCCO1)c1ccccc1 (configuration not stated) | 21.9% (inactive) |
| CCOC(=O)CSc1nnc(-c2ccc([N+](=O)[O-])cc2)o1 | 7.13% (inactive) |
| CCN1C(=O)/C(=C2\SC(N3CCCCC3)=NC2=O)c2ccccc21 | 52.1% (active) |
| N#CCC(=O)N/N=C/c1cn(Cc2ccc3ccccc3c2)c2ccccc12 | -10.8% (inactive) |
| O=C(CCN1C(=O)C2C3CCC(C3)C2C1=O)Nc1ccc(Cl)cc1Cl (configuration not stated) | 30.5% (inactive) |
| Cc1nc2nc[nH]n2c(=O)c1C/C=C/c1ccccc1 | -3.93% (inactive) |
| C/C(=N\NC(=O)c1ccoc1C)c1ccccc1O | 104% (active) |
| C=CCNc1nc(C)nc(OC)n1 | -12.3% (inactive) |
| CC(C)Oc1ccc(/C=C(\NC(=O)/C=C/c2ccco2)C(=O)NCCc2nc3ccccc3[nH]2)cc1 | 14.2% (inactive) |
| O=c1c(-c2ccc(Cl)cc2)[n+]([O-])c2ccccc2n1OCc1nc2ccccc2[nH]1 | 59.6% (active) |
| COc1ccc(CNS(=O)(=O)c2cc(-c3cc(C)no3)ccc2C(C)C)cc1 | -15.5% (inactive) |
| Cc1ccc(S(=O)(=O)N(Cc2cc3ccccc3[nH]c2=O)CC2CCCO2)cc1 (configuration not stated) | -2.48% (inactive) |
| Cc1ccc(N(CC(=O)NCC2CCCO2)C(=O)CNS(=O)(=O)c2ccc(Cl)cc2)cc1 (configuration not stated) | -7.51% (inactive) |
| C=CCOc1ccc(/C=C2/C(=O)ON=C2C)cc1OCC | 17.5% (inactive) |

| Compound | inhibition |
| --- | --- |
| CC1(C)C(C=C(Cl)Cl)C1C(=O)NC(O)C(=O)c1ccccc1 (configuration not stated) | -9.33% (inactive) |
| CCOC(=O)Cc1csc(NC(=O)Nc2ccccc2)n1 | 46.4% (inactive) |
| Cc1cc(-c2ccc(S(=O)(=O)N3CCc4ccccc4C3)s2)on1 | -19.6% (inactive) |
| Cc1ccc(S(=O)(=O)N2CCCC(C(=O)N3CCN(C)CC3)C2)cc1 (configuration not stated) | -6.59% (inactive) |
| O=C(COc1ccc(Cl)cc1Cl)N/N=C/c1ccccn1 | 8.65% (inactive) |
| O=C(Nc1nnc(CCc2ccccc2)s1)C1CCCO1 (configuration not stated) | 39.5% (inactive) |
| Cc1ccc(NC(=O)c2cccs2)cc1S(=O)(=O)N(C)C | 30% (inactive) |
| O=C(Nc1ccccc1)/C(=C\c1ccco1)NC(=O)c1ccco1 | 14.3% (inactive) |
| Cn1c(C(=O)N2CCCC(C(=O)NCc3ccccc3)C2)cc2sccc21 (configuration not stated) | 18.4% (inactive) |
| Cc1ccc(C(=O)Nc2ccc3c(c2)OCO3)cc1S(=O)(=O)N1CCCCC1 | 43.9% (inactive) |
| CCCn1c(C2CCCN2c2nc(-c3ccc(C)cc3)cs2)nc2cc(Cl)c(N3CCCCC3)cc21 (configuration not stated) | 26.1% (inactive) |
| O=C(Nc1ccccc1)N1CCN(C(=O)Nc2ccccc2)CC1 | 14.4% (inactive) |
| Cc1cc(C)n(CCC(=O)N2CCN(S(=O)(=O)c3ccc(C)c(C)c3)CC2)n1 | -6.68% (inactive) |
| O=C(Nc1ccc2c(c1)OCO2)C1CC(c2c(F)cccc2Cl)=NO1 (configuration not stated) | 72.1% (active) |
| O=S(=O)(Nc1ccccc1Br)c1cccs1 | 6.38% (inactive) |
| CCOC(=O)c1ccc2[nH]c3c(c2c1)CCCC3NC=O (configuration not stated) | 90.9% (inactive) |
| CCCOc1cccc(C(=O)Nc2nnn(CCC)n2)c1 | 103% (active) |
| Cc1ccccc1Nc1nc(N)nc(CSc2ccccc2)n1 | 87.7% (active) |
| O=Cc1cn(-c2ccccc2)nc1-c1ccccn1 | 16.4% (inactive) |
| O=[N+]([O-])c1cc(C(F)(F)F)ccc1NN=C1CCCC1 | 9.47% (inactive) |
| COc1ccc(CNc2nc3c(c(=O)[nH]c(=O)n3C)n2Cc2ccccc2)cc1 | -4.35% (inactive) |
| COc1ccc(NC(=O)CC2COc3ccccc3O2)c(OC)c1 (configuration not stated) | 25% (inactive) |
| O=C(Nc1cccn(Cc2ccccc2Cl)c1=O)NC1CCCCC1 | 33% (inactive) |
| Cc1cc(-c2ccc(C)c(S(=O)(=O)Nc3ccc(S(N)(=O)=O)cc3)c2)on1 | 29.3% (inactive) |
| CCC(C)(C)NC(=O)CN(C(=O)C(=O)Nc1ccc2c(c1)OCCO2)C(C)(C)CC | 15.3% (inactive) |

| Compound | inhibition |
| --- | --- |
| COC(=O)c1cc(-c2cccs2)nc2ccccc12 | -1.63% (inactive) |
| CCOc1ccc(OCc2cccc(C(=O)N(CC)CC)c2)cc1 | 160% (active) |
| Cc1nonc1C(=O)N/N=C/c1ccc(O)cc1 | 72.1% (active) |
| CCc1ccc2nc(N(CCCN(C)C)C(=O)c3ccc4c(c3)OCCO4)sc2c1 | -6.1% (inactive) |
| Cc1ccccc1N(C(=O)CNC(=O)c1cccs1)C(C(=O)NC1CCCC1)c1ccncc1 (configuration not stated) | 10.5% (inactive) |
| CC(=O)Oc1cccc(N2C(=O)CC(Nc3ccc(N4CCOCC4)cc3)C2=O)c1 (configuration not stated) | 58.2% (active) |
| COc1ccc(-c2cn3cccnc3n2)cc1 | 50.1% (active) |
| Cc1cccc(-n2nc3c(c2NC(=O)c2cc4ccccc4o2)CS(=O)(=O)C3)c1 | -6.86% (inactive) |
| Cc1nc(-c2ccccc2)sc1-c1nnc(C2CC2)o1 | 87.2% (active) |
| CCOc1ccccc1-c1cc(C(=O)N2CCOCC2)c2ccccc2n1 | -10.7% (inactive) |
| CCC(=O)N1CCN(c2ccccc2NC(=O)COc2cccc(C)c2C)CC1 | -4.98% (inactive) |
| O=C(OCC(=O)N1CCN(C(=O)c2ccco2)CC1)c1cccc(O)c1 | 18.4% (inactive) |
| CS(=O)(=O)N1CCN(C(=O)Cc2ccccc2)CC1 | 8.45% (inactive) |
| COC(=O)[C@@H](NC(=O)Nc1cc(Cl)ccc1C)C(C)C | 8.66% (inactive) |
| c1csc(-c2nnc(COc3ccc4c(c3)OCO4)o2)c1 | 100% (active) |
| O=C(CN1C(=O)S/C(=C\c2ccccc2Cl)C1=O)NC1C=CS(=O)(=O)C1 (configuration not stated) | -2.51% (inactive) |
| CCc1ccc(Nc2nnc(SCC(=O)c3ccc4c(c3)NC(=O)CO4)s2)cc1 | 32.3% (inactive) |
| CCCCOc1ccc(CSC(=N)N)cc1[N+](=O)[O-] | -5.85% (inactive) |
| Cc1ccccc1NC(=O)C1CCCN(C(=O)NCc2ccccc2)C1 (configuration not stated) | -9.33% (inactive) |
| Cn1c(=O)oc2cc(S(=O)(=O)NCCC(=O)NCc3ccccc3Cl)ccc21 | -2.59% (inactive) |
| COc1ccccc1C1=Nc2cccc3cccc(c23)N1 | -3.03% (inactive) |
| Cc1c(Cl)cccc1NC(=O)CCC(=O)N/N=C/c1ccco1 | 4.7% (inactive) |
